Compound activity: PubChem BioAssay, National Center for Advancing Translational Sciences (NCATS)
This is a sample that favours compounds with a hit; in the whole collection about 7.2% have one here.
hNpr1 antagonist: Natriuretic polypeptide receptor (hNpr1) antagonism - Primary qHTS; Potency, µM (series often up to 46.3 µM), usual class: inhibitors; Atrial natriuretic peptide receptor 1 (Homo sapiens), P16066; HEK293 hNpr1 GloSensor cGMP, ANP-stimulated luminescence; 76,000 tested, 1.6% active; calls by dose curve; note: nearly all actives have a fitted effect of over 60% in size
Target sequence (P16066 whole entry, looked up): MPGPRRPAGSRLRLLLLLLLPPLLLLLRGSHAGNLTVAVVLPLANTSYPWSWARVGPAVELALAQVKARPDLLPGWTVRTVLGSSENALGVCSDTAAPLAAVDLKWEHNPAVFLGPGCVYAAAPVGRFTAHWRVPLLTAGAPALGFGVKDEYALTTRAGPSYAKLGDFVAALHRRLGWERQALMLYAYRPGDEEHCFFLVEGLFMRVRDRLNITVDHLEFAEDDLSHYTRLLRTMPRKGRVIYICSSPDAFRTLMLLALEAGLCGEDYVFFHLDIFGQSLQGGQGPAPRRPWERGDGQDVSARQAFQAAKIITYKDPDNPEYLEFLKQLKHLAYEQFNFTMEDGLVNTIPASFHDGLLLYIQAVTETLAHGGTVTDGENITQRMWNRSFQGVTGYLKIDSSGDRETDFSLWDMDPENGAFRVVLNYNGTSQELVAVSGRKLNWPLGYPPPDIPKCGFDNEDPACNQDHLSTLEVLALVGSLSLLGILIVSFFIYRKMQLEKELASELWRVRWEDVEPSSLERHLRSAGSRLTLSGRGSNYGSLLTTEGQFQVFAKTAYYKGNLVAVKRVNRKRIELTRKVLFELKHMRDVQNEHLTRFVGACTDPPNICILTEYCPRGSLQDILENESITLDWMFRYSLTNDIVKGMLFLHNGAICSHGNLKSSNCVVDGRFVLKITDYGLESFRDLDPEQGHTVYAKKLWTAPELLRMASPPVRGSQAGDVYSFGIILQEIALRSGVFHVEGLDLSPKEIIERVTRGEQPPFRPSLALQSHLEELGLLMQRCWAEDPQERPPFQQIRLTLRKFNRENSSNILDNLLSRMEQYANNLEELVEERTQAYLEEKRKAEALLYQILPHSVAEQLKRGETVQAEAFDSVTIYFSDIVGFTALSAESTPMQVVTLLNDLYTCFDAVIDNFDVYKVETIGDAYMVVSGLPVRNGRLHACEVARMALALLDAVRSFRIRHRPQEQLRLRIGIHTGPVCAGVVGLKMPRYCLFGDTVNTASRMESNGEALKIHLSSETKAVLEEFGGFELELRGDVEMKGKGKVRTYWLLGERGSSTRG
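HEK293 cells stably expressing human Npr1 and cGMP GloSensor pGS-40F, loaded 2 h with 2% GloSensor reagent, given compound 30 min at room temperature. Luminescence read before and 20 min after 0.1 nM hNppA.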
3T3 cytotox: Cytotoxic Profiling in NIH 3T3 Cell Line of Diverse Libraries Using Quantitative High-Throughput Screening; NIH 3T3 viability, CellTiter-Glo ATP luminescence, 48-72 h; Potency, µM (top dose mostly 96.7 µM), usual class: inhibitors; 94,000 tested, 4.3% active; note: nearly all actives have a fitted effect of over 55% in size
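NIH 3T3 cells at 400 cells/well received 23 nL of compound by pintool and were incubated 48 or 72 h at 37 °C. Viability was read as ATP-coupled CellTiter-Glo luminescence.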
Luciferase inh: Firefly luciferase inhibition profiling of diverse chemical library using quantitative high-throughput screening; Luciferin 4-monooxygenase (Photinus pyralis), P08659; purified P. pyralis luciferase, luminescence, biochemical; Potency, µM (doses to about 115 µM), hits mostly inhibitors; 76,000 tested, 2.5% active; note: nearly all actives have a fitted effect of over 65% in size
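Cell-free enzyme assay, 10nM P. pyralis luciferase, luciferin and ATP each at 10uM. Inhibition profiled over a 6-point titration, read as luminescence.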
HEK cytotox: Cytotoxic Profiling in HEK 293 Cell Line of Diverse Libraries Using Quantitative High-Throughput Screening. HEK 293 viability, ATP luminescence (CellTiter-Glo), 48-72 h. Potency, µM (doses to about 115 µM), usual class: inhibitors. 94,000 tested, 6.6% active; note: nearly all actives have a fitted effect of over 60% in size
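Pintool-delivered compounds were incubated with HEK 293 cells (250 cells/well) at 37 degree Celsius for 48 or 72 hr. ATP-dependent luminescence (CellTiter-Glo) then reported remaining viable cells.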
SNCA expr inhib: Primary qHTS assay for inhibitors of alpha-synuclein gene (SNCA) expression. AID 1671194, 2021. Potency, µM (highest dose often 57.2 µM), most hits filed as inhibitors. 140,000 tested, 0.17% active. HEK-293 SNCA-luciferase knock-in, luminescence, 24 h; note: nearly all actives have a fitted effect of over 45% in size
SNCA viab count: GF-AFC viability counterscreen for inhibitors of alpha-synuclein gene (SNCA) expression. Potency, µM (top dose mostly 57.1 µM), actives largely listed as cytotoxic. HEK-293-SNCA-luc viability, GF-AFC fluorescence, 24 h. 150,000 tested, 0.12% active; note: nearly all actives have a fitted effect of over 30% in size
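HEK-293-SNCA-luc cells (1500/well) plated 24 h, then exposed 24 h to a dilution series; GF-AFC added 30 min at 37C, fluorescence 405/540 nm; normalised to medium-only and DMSO wells, Hill fit.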
Of the large screens only hits and unclear results are named; the others gave an inactive call; ! = not active in a repeat. Unless noted, calls come from the whole dose curve; as a rule, active = well fitted curve in the direction sought with a large enough effect; inconclusive = small, poorly fitted or top-dose-only effect, or another doubt; inactive = no such curve, though single readings can be large; an effect the other way counts as inactive or inconclusive.

O=C(c1cc(F)ccc1F)N1CCC(n2cc(-c3nc(C4CC4)no3)nn2)C1 (stereo unspecified)	none
O=C(Nc1ccc(Cl)cc1)N1Cc2[nH]cnc2C[C@H]1c1nc(-c2ccc(OC(F)(F)F)cc2)no1	hNpr1 antagonist inconclusive, 3T3 cytotox 25µM, HEK cytotox 20µM, SNCA expr inhib inconclusive, SNCA viab count inconclusive
COc1ccc(Nc2ccnc(N3CCC(C(=O)N4CCN(Cc5ccccc5)CC4)CC3)n2)cc1	3T3 cytotox inconclusive, HEK cytotox 32µM, SNCA expr inhib inconclusive (no result: hNpr1 antagonist, Luciferase inh)
Cc1c(CC(=O)NCC(F)(F)F)c2c(n1Cc1ccccc1F)CCCC2=O	SNCA expr inhib inconclusive
COc1cccc(-c2cc(C3CCN(C(=O)Nc4cccc(SC)c4)CC3)[nH]n2)c1	3T3 cytotox 45µM, HEK cytotox inconclusive, SNCA viab count inconclusive
C[C@@]1(O)CCN(C(=O)c2cc(C(F)(F)F)ccc2Cl)C[C@@H]1O	HEK cytotox inconclusive
CCn1ccc2oc(C)c(C(=O)N3CCN(c4ccc(Cl)cc4)CC3)c2c1=O	3T3 cytotox inconclusive, HEK cytotox inconclusive
Cn1ncc2c(C(=O)N3CCN(c4ncccn4)CC3)cc(-c3ccc(Cl)nc3)nc21	3T3 cytotox 35µM!, HEK cytotox inconclusive, SNCA viab count inconclusive (no result: hNpr1 antagonist, Luciferase inh)
CCn1ncc(N2CCCC(CC(=O)NCCC3=CCCCC3)C2)cc1=O (stereo unspecified)	3T3 cytotox inconclusive
Cn1cc(C(=O)N2C[C@@H](COCC3CC3)[C@H](c3ccccn3)C2)cn1	none
O=C(Nc1ccccc1)c1cnc2n1CCN(Cc1cccc(O)c1)CC2	3T3 cytotox inconclusive, Luciferase inh inconclusive, HEK cytotox inconclusive
CN(Cc1ccccc1)C(=O)C1CCN(c2cc(C3CC(O)C3)ncn2)CC1 (stereo unspecified)	hNpr1 antagonist 13µM, HEK cytotox inconclusive
CC1Oc2ccc(NC(=O)c3ccc(F)cc3)cc2CN(Cc2ccccc2F)C1=O (stereo unspecified)	3T3 cytotox inconclusive, HEK cytotox 45µM
CN(c1ccccc1)c1ccc2nnc(-c3cc(C(=O)N4CC(O)C4)ccn3)n2n1	3T3 cytotox 100µM, HEK cytotox inconclusive
Cn1ncc2c(C(=O)N3CCC(c4ccccc4)CC3)cc(-c3ccccc3C(F)(F)F)nc21	3T3 cytotox 28µM, HEK cytotox 45µM (no result: hNpr1 antagonist, Luciferase inh, SNCA expr inhib, SNCA viab count)
O=C(Nc1ccc2ncnc(N3CCCC3)c2c1)c1ccc(F)c(F)c1	3T3 cytotox 35µM, HEK cytotox inconclusive
Cn1ccc(C(=O)N2CC(CNc3ccccc3)C3(C2)CN(c2ccccc2)C3)n1 (stereo unspecified)	hNpr1 antagonist inconclusive, 3T3 cytotox inconclusive, HEK cytotox 63µM, SNCA expr inhib inconclusive
Cc1nc2c(c(-c3ccc(O)cc3)n1)CN(C(=O)C1CCCC1)CC2	3T3 cytotox inconclusive, HEK cytotox 40µM
O=C(c1ccc(F)cc1)N1CCCN(c2cc(-c3ccc(F)cc3)[nH]n2)CC1	HEK cytotox inconclusive
CN(C)c1ccc(CN2CCOC[C@H]2c2ncc(-c3ccncc3)[nH]2)cc1	none
CCNC(=O)[C@@H]1CCCN1[C@@H](C(=O)NC)c1ccc(OC)cc1	none
Cn1c(CNC(=O)Cn2nc3c(cc2=O)CCCCC3)nc2ccccc21	none
CCC(=O)N(C1CCOCC1)C1CCN(C(=O)c2ccncc2)CC1	none
O=C(Nc1cccnc1)c1nc2c(o1)CCN(Cc1ccc3[nH]ccc3c1)CC2	3T3 cytotox inconclusive, Luciferase inh 35µM, HEK cytotox 100µM
Cc1ccc(OCCC2CCN(C(=O)CCc3ccccc3)C2)cc1 (stereo unspecified)	3T3 cytotox inconclusive, HEK cytotox inconclusive
O=C1C(N2CCN(S(=O)(=O)c3ccc(Cl)s3)CC2)CCN1Cc1ccccn1 (stereo unspecified)	none
CN(Cc1ncc[nH]1)c1ccc(-c2nc(CCCc3ccccc3)no2)cn1	hNpr1 antagonist inconclusive, 3T3 cytotox inconclusive, Luciferase inh inconclusive, HEK cytotox 45µM
C#CCn1c(=O)n(-c2cccc(Cl)c2C)c(=O)c2c3c(sc21)CN(C(C)=O)CC3	SNCA expr inhib 4µM (no result: hNpr1 antagonist, 3T3 cytotox, Luciferase inh, HEK cytotox)
CO/N=C(/C(=O)N[C@@H]1C(=O)N2C(C(=O)O)=C(Cn3ccc(=N)n3CCO)CS[C@H]12)c1csc(N)n1	none (no result: hNpr1 antagonist, 3T3 cytotox, Luciferase inh, HEK cytotox, SNCA expr inhib)
Cc1ccc(NC(=O)c2ccc3c(c2)N(C)C2CCCN2C3=O)cc1 (stereo unspecified)	Luciferase inh 22µM
COc1ccc(NC(=O)c2ccc3c(c2)N(C)C2CCCN2C3=O)cc1OC (stereo unspecified)	HEK cytotox inconclusive, SNCA expr inhib inconclusive
CC(C)Cc1cnc(-c2ccccc2)[nH]1	3T3 cytotox inconclusive, HEK cytotox 100µM (no result: hNpr1 antagonist, Luciferase inh)
C=CCNC(=O)[C@@H]1Cc2cn(Cc3ccncc3)c3cccc(c23)[C@H](CC(C)C)N1	3T3 cytotox inconclusive, HEK cytotox 35µM, SNCA expr inhib inconclusive, SNCA viab count inconclusive
COc1ccc(C(=O)N[C@H]2CC[C@]3(C)CCC([C@H](C)C(=O)N4CCCC4)[C@H](O)[C@H]3[C@@H]2C)cc1 (stereo partly specified)	none
Cc1oc2c(c1C(=O)N1CCN(c3ccccc3)CC1)CN(Cc1ccc(F)cc1)CC2	hNpr1 antagonist inconclusive, 3T3 cytotox inconclusive, HEK cytotox inconclusive
Cc1ccc(OCC(=O)N2CCC(CCOc3ccc(F)cc3)C2)cc1 (stereo unspecified)	3T3 cytotox inconclusive, HEK cytotox inconclusive
Cc1ccc(Nc2ccnc(N3CCCC(C(=O)N4CCN(Cc5ccccc5)CC4)C3)n2)cc1 (stereo unspecified)	3T3 cytotox 40µM, HEK cytotox 13µM, SNCA expr inhib inconclusive (no result: hNpr1 antagonist, Luciferase inh)
CN1c2cc(C(=O)Nc3ccc(OC(F)(F)F)cc3)ccc2C(=O)N2CCCC21 (stereo unspecified)	Luciferase inh 40µM
CN1C[C@H](O)C[C@H]1c1nc(-c2ccc3c(c2)OCO3)no1	Luciferase inh 28.2µM
CNC(=O)c1ccc(C2CCCN2C(=O)CCc2cc3n(n2)CCCNC3)s1 (stereo unspecified)	none
COc1ccc2cc(C3CN(C(=O)c4cccn4C)CCO3)ccc2c1 (stereo unspecified)	hNpr1 antagonist 16µM, 3T3 cytotox 40µM, Luciferase inh 4.5µM, HEK cytotox inconclusive
O=C1Nc2ccc(-c3cccc(C(F)(F)F)c3)cc2C(=O)N2CCN(C(=O)c3cccs3)C[C@H]12	3T3 cytotox 45µM, HEK cytotox 22µM
Cc1noc(-c2ccc(OC3CN(C(=O)NC4CCCCC4)C3)cc2)n1	hNpr1 antagonist inconclusive, 3T3 cytotox inconclusive, HEK cytotox 40µM
CC(=O)Nc1cccc(-c2cc(-c3c(C)noc3C)c3cncn3c2)c1	3T3 cytotox inconclusive, HEK cytotox inconclusive
Clc1ccc(-c2noc([C@@H]3Cc4nc[nH]c4CN3CC3CCCCC3)n2)cc1	3T3 cytotox 28µM, HEK cytotox 50µM
